Values joined by “and” are separate entries in the source; they are usually repeats but may differ in a detail not shown here. Equal entries are not always repeated. Inconclusive results are not listed. Where a structure was tested more than once in an assay, its records may differ in their call. Active and inactive are the calls of the source. Unless noted, calls come from the whole dose curve; as a rule, active = well fitted curve in the direction sought with a large enough effect in the repeat runs; inconclusive = weak or mixed curves; inactive = no such curve, though single readings can be large; an effect the other way counts as inactive or inconclusive.

The target of experiment [1] is Progesterone receptor (Homo sapiens) (UniProt P06401). Put plainly: qHTS assay to identify small molecule agonists of the progesterone receptor (PR) signaling pathway (AID 1346784; calls by dose curve; note: nearly all actives have a fitted effect of over 30% in size). The gist of the method:
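PR-UAS-bla HEK 293T cells (beta-lactamase reporter under UAS) in 2% charcoal-stripped FBS, dosed with 23 nL compound after 6 hr, incubated 16hr at 37C. LiveBLAzer B/G FRET substrate added, fluorescence read after 2 hours.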
(In general: Quantitative high-throughput screening tests each substance at several concentrations.)

Experiment [2] shares this target. As to the kind of experiment: qHTS assay to identify small molecule antagonists of the progesterone receptor (PR) signaling pathway (AID 1346795; active = well fitted inhibition curve with a large enough effect in the signal ratio in the repeat runs, not every such curve was filed as active; the % refers to the signal ratio). The procedure, abridged:
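PR-UAS-bla HEK293T cells with beta-lactamase reporter under UAS control, in 2% charcoal-stripped FBS, treated with compounds plus 1 nM promegestone (R5020, final) for 16 hr at 37C. Read-out: FRET beta-lactamase substrate fluorescence after 2 hr at room temperature.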

Experiment [3] is described as follows: qHTS assay to identify small molecule antagonists of the progesterone receptor (PR) signaling pathway - cell viability counter screen (AID 1346798). Note: series mostly up to about 92 µM; nearly all actives have a fitted effect of over 50% in size. The procedure, abridged: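 PR-UAS-bla HEK293T cells, 3,000/well in 2% charcoal-stripped FBS medium, dosed with compounds plus R5020 agonist and incubated 16 h at 37C. Viability then measured in the same wells by CellTiter-Glo luminescence after 30 min at RT.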

Experiment [4] can be described thus: qHTS assay to identify small molecule agonists of the progesterone receptor (PR) signaling pathway - cell viability counter screen (AID 1346799; calls by dose curve; note: nearly all actives have a fitted effect of over 45% in size). The procedure, abridged: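 Counter screen in the PR-UAS-bla HEK293T wells (2% charcoal-stripped FBS, 16 h compound exposure at 37 C) after the bla read. CellTiter-Glo added, 30 min at room temperature, luminescence read as cell viability.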

Experiment [5] is described as follows: qHTS assay to identify small molecule antagonists of the TGF-beta/Smad signaling pathway - cell viability counter screen (AID 1346824). Note: nearly all actives have a fitted effect of over 50% in size. The procedure, abridged: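 Cytotoxicity counter-screen run in the same wells as the beta-lactamase Smad reporter read: CellTiter-Glo luminescence after 30 min at room temperature. HEK 293T SBE-bla cells had 5 hr compound exposure at 37 C with TGF-beta1 (0.25 ng/mL stock).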

Experiment [6] can be described thus: qHTS assay to identify small molecule agonists of the TGF-beta/Smad signaling pathway - cell viability counter screen (AID 1346829). Note: top concentration of the series differs between compounds; nearly all actives have a fitted effect of over 45% in size. The gist of the method:
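Same-well cytotoxicity: CellTiter-Glo added after the 2 hr room-temperature beta-lactamase substrate step, luminescence measured 30 min later; cells had 5 hr of compound at 37 C.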

Experiment [7] is described as follows: qHTS assay to identify small molecule agonists of the TGF-beta/Smad signaling pathway (AID 1346859; active = well fitted activation curve with a large enough effect in the signal ratio in the repeat runs, not every such curve was filed as active; the % refers to the signal ratio; note: series mostly up to about 77 µM). The procedure, abridged:
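SBE-bla HEK293T cells plated overnight, then compound exposure for 5 h at 37 C. Beta-lactamase reporter read with LiveBLAzer B/G FRET substrate after 2 h at room temperature, fluorescence at 405 nm excitation, 460/530 nm emission.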

Experiment [8] has as its target Thyrotropin-releasing hormone receptor (Homo sapiens) (UniProt P34981). Put plainly: qHTS assay to identify small molecule antagonists of the thyrotropin-releasing hormone receptor (TRHR) signaling pathway (AID 1346877; active = well fitted inhibition curve with a large enough effect in the repeat runs, not every such curve was filed as active; note: series mostly up to about 51 µM). The gist of the method: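 Intracellular calcium fluorescence, read kinetically every second over 3 min, reports TRH-evoked signalling in HEK293 cells carrying TRHR. Test compounds were added 5 min ahead of a 1 nM TRH challenge.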

The target is the same in experiment [9]. Put plainly: qHTS assay to identify small molecule agonists of the thyrotropin-releasing hormone receptor (TRHR) signaling pathway (AID 1346891; calls by dose curve; note: series mostly up to about 58 µM). The procedure, abridged:
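HEK293 cells expressing TRHR plated 18 h at 37 C/5% CO2, calcium dye-loaded 2 h at 37 C, then compound added (agonist mode); kinetic calcium fluorescence read 3 min at 1 s intervals; 15 concentrations in triplicate.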

A short description of experiment [10]: Human pregnane X receptor (PXR) small molecule agonists, qHTS cell viability counter screen (AID 1346977). Note: nearly all actives have a fitted effect of over 50% in size. The procedure, abridged: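 PXR-Luc HepG2 cells (2,000/well, 5% charcoal-stripped FBS) preincubated 5 hr, then exposed to compounds 24 hr at 37 C. Viability read in the same wells by CellTiter-Fluor fluorescence, reagent added at 23 hr, 1 hr incubation.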

Experiment [11] in a line: Caspase-3/7 induction in CHO-K1 cells by small molecules, qHTS cell viability counter screen (AID 1346979). Note: nearly all actives have a fitted effect of over 35% in size. The gist of the method:
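Wild-type CHO-K1 cells (1,500/well) treated with compound after 5 h plating; after 16 h at 37C, viability read as CellTiter-Fluor fluorescence following 1 h reagent incubation, in the same wells as the caspase read.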

Experiment [12] in a line: Caspase-3/7 induction in CHO-K1 cells by small molecules, qHTS assay (AID 1346980). Note: nearly all actives have a fitted effect of over 15% in size. The gist of the method: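 Luminescent Caspase-Glo 3/7 read (30min, room temperature) quantified apoptosis induction. Cells were wild-type CHO-K1, treated with compound for 17hr at 37 C and 5% CO2.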
The nature of experiment [13]: Caspase-3/7 induction in HepG2 cells by small molecules, qHTS cell viability counter screen (AID 1346981). Note: series mostly up to about 92 µM; nearly all actives have a fitted effect of over 30% in size. The gist of the method: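 HepG2, WT, 2,000 cells/well; 5 hr pre-incubation 37 C/5% CO2; compound pin-transferred from DMSO; 16 hr exposure; CellTiter-Fluor, 1 hr; fluorescence read.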
The target of experiment [14] is Nuclear receptor subfamily 1 group I member 2 (Homo sapiens) (UniProt O75469). As to the kind of experiment: Human pregnane X receptor (PXR) small molecule agonists, qHTS assay (AID 1346982). Note: nearly all actives have a fitted effect of over 35% in size. The procedure, abridged:
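Luciferase signal from ONE-Glo (30 min, room temperature) measured activation of hPXR-driven CYP3A4 reporter expression in PXR-Luc HepG2 cells treated with compounds for 24 hr at 37 C.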

Experiment [15] concerns the target Nuclear receptor subfamily 1 group I member 2 (Rattus norvegicus) (UniProt Q9R1A7). Put plainly: Rat pregnane X receptor (rPXR) activation by small molecules, qHTS assay (AID 1346983). Note: nearly all actives have a fitted effect of over 20% in size. Conditions: rPXR luciferase reporter cells, One-Glo luminescence, 24 h; max activation: stronger effect = higher value. The procedure, abridged:
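Luminescent readout (One-Glo luciferase, 30 min room temperature) followed 24 hr compound treatment at 37 C of rPXR cells plated 2,000 per well and preincubated 5hr; qHTS format with compounds delivered in DMSO.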

Experiment [16] deals with Nuclear receptor subfamily 1 group I member 2 (Homo sapiens) (UniProt O75469). Put plainly: CYP3A4 induction through human pregnane X receptor (PXR) by small molecules, qHTS assay (AID 1346984). Note: nearly all actives have a fitted effect of over 40% in size. The procedure, abridged: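 Luminescence readout: luciferase signal after One-Glo (30 min, room temperature), following 3 h at 37C with 3uM final Luciferin-IPA P450 substrate. Cells were DPX-2 (HepG2, PXR/CYP3A4-luc co-transfected) dosed for 24 h.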

For experiment [17] the target is unchanged. Put plainly: Human pregnane X receptor (PXR) activation by small molecules, qHTS assay (AID 1346985). Note: nearly all actives have a fitted effect of over 40% in size. The procedure, abridged:
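DPX-2 cells (HepG2 co-transfected with a PXR response element and a CYP3A4-promoter luciferase construct) were seeded at 2,000 per well, rested 5 hr at 37C, then exposed to DMSO-dissolved compounds for 24 hr. Activation was read as luciferase luminescence.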

For experiment [18], the target named is Cytochrome P450 2D6 (Homo sapiens) (UniProt P10635). As to the kind of experiment: Cytochrome P450 Family 2 Subfamily D Member 6 (CYP2D6) small molecule antagonists: luciferase reporter qHTS assay (AID 1671196). Note: nearly all actives have a fitted effect of over 50% in size. Note: potency is the fitted concentration of half-maximal effect. The gist of the method: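 Read-out is luminescence from luciferin formed by CYP2D6 turnover of a proluciferin substrate, recorded as relative luminescence units. Reactions ran 1 h at room temperature after NADPH regeneration solution was added.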
(In general: A reporter such as luciferase makes a cellular process visible.)

For experiment [19], the target named is Cytochrome P450 2C19 (Homo sapiens) (UniProt P33261). Put plainly: Cytochrome P450 Family 2 Subfamily C Member 19 (CYP2C19) small molecule antagonists: luciferase reporter qHTS assay (AID 1671197). Note: nearly all actives have a fitted effect of over 65% in size. Note: potency is the fitted concentration of half-maximal effect. The gist of the method:
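Quantitative high-throughput screen of the Tox21 library using CYP2C19 with proluciferin substrate. Reaction: NADPH regeneration, 37C, 1 h, after 10 min compound preincubation at room temperature. Readout: luminescence.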

The nature of experiment [20]: Caspase-3/7 induction in HepG2 cells by small molecules, qHTS assay (AID 1346978). Note: nearly all actives have a fitted effect of over 15% in size. The gist of the method: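 Caspase-3/7 induction was measured by Caspase-Glo 3/7 luminescence (30 min, room temperature) after a 17 hr compound exposure of wild-type HepG2 cells seeded at 2,000 per well and pre-incubated 5 hr.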
% is set by controls: 0 for no effect and ±100 for the full control effect.

Sequence of Thyrotropin-releasing hormone receptor (Homo sapiens) (P34981 whole entry, looked up): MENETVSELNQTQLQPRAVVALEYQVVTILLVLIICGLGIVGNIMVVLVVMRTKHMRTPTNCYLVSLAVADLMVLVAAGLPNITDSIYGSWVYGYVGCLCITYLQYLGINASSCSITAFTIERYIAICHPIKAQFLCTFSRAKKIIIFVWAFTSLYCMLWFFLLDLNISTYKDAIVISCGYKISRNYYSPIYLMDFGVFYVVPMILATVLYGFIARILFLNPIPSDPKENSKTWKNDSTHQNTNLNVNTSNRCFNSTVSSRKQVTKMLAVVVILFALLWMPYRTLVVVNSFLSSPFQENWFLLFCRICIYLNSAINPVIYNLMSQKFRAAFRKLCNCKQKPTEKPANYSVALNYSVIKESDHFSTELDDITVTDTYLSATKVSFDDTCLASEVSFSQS
Sequence of Cytochrome P450 2D6 (Homo sapiens) (P10635 whole entry, looked up): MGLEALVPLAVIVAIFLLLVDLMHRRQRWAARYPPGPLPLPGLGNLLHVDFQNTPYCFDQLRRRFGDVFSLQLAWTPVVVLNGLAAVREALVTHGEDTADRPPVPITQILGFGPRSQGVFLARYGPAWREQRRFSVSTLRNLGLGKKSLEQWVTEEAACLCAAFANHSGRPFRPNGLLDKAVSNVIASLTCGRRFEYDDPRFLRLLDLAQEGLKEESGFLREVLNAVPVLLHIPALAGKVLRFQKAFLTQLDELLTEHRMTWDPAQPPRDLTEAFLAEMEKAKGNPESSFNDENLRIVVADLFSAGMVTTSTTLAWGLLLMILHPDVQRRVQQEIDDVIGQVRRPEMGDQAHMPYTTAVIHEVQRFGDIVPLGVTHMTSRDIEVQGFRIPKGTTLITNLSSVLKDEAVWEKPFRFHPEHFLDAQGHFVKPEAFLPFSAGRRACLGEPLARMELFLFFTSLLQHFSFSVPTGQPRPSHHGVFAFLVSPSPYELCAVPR
Sequence of Nuclear receptor subfamily 1 group I member 2 (Homo sapiens) (O75469 whole entry, looked up): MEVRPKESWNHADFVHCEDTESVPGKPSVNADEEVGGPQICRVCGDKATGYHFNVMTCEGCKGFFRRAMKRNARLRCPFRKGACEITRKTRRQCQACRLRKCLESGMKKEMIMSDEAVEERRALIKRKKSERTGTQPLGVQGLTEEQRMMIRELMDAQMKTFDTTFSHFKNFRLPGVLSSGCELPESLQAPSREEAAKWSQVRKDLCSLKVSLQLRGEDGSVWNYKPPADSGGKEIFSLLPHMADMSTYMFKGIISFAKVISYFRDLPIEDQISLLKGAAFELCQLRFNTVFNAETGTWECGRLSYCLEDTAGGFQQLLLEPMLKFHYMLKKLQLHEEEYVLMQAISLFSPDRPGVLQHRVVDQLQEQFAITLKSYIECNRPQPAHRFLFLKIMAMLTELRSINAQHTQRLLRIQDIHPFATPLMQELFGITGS
Sequence of Cytochrome P450 2C19 (Homo sapiens) (P33261 whole entry, looked up): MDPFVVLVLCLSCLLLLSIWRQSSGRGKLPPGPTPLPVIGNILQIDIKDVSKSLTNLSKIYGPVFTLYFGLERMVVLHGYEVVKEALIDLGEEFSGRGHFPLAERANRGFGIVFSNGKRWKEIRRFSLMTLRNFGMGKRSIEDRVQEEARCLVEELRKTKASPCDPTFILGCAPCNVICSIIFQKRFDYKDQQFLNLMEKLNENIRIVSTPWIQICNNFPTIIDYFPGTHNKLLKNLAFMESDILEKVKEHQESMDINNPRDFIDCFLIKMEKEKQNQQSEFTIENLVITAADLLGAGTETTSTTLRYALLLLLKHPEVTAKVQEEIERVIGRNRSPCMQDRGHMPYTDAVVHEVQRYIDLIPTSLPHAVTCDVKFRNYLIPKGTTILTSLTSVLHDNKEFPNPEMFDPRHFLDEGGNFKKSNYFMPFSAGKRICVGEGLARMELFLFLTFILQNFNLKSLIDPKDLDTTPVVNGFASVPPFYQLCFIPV
Sequence of Progesterone receptor (Homo sapiens) (P06401 whole entry, looked up): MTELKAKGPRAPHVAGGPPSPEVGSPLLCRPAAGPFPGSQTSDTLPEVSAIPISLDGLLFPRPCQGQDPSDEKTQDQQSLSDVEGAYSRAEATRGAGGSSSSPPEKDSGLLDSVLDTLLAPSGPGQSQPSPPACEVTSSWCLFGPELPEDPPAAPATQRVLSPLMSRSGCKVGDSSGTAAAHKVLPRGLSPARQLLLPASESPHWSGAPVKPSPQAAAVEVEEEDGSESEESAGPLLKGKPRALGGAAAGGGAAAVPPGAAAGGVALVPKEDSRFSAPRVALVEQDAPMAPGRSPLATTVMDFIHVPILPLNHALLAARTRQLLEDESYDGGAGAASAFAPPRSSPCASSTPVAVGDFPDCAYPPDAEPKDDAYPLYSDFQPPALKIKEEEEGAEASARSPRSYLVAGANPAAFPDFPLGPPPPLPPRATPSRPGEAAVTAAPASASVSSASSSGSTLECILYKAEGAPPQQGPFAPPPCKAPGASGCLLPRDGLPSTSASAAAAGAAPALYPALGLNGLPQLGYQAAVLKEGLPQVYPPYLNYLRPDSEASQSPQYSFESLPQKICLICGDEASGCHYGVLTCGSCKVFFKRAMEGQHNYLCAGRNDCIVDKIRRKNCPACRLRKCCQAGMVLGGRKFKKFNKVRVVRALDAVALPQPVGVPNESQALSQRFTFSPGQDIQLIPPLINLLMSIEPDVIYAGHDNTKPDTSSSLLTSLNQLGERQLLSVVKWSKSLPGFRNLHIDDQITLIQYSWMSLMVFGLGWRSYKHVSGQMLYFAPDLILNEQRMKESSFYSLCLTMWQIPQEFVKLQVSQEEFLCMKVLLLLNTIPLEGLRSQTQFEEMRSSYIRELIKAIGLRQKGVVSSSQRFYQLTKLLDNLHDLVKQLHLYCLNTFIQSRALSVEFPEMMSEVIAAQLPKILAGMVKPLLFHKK
Sequence of Nuclear receptor subfamily 1 group I member 2 (Rattus norvegicus) (Q9R1A7 whole entry, looked up): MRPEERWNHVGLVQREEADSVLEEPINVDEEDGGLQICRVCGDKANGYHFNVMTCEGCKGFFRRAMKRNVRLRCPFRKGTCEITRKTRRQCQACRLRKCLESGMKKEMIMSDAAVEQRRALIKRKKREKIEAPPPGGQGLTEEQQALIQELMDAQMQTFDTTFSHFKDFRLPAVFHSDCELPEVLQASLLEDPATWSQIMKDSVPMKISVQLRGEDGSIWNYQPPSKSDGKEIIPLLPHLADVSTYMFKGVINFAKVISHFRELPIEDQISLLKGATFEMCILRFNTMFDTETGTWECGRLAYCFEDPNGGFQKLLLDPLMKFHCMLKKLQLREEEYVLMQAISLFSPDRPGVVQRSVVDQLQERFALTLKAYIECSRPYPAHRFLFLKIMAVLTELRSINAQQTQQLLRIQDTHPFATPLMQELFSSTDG

Turning to `CN(N=O)C(=O)N[C@@H]1[C@@H](O)[C@H](O)[C@@H](CO)O[C@@H]1O`, the Potency entry in [1], in [2], in experiment [3], in experiment [4], in experiment [5] and in experiment [6] was “inactive” each time. The Potency result in [8], in experiment [9], in experiment [10], in [11], in [12] and in experiment [13] was “inactive” each time. Further, the Potency entry in experiment [14], in experiment [16], in [18] and in experiment [19] was “inactive” in each case. The outcome in experiment [7] and in [17] was inactive. The max activation in experiment [15] is -0.687% (inactive).
As to `CCCCCCCC(=O)OCC(COC(=O)CCCCCCC)OC(=O)CCCCCCC`, the Potency result in [1], in experiment [2], in experiment [3], in experiment [4], in [5] and in experiment [6] was “inactive” throughout. The Potency result in experiment [8], in experiment [9], in experiment [10], in experiment [20], in [11] and in experiment [13] was “inactive” throughout. Further, the Potency entry in experiment [14], in [16], in experiment [18] and in experiment [19] was “inactive” throughout. The compound was called inactive in experiment [7] and in experiment [17]. Besides, the max activation in [15] is -1.45% (inactive).
As to `C=CCc1ccc(O)c(OC)c1`, the Potency entry in [1], in experiment [2], in [3], in experiment [4], in [5] and in [6] was “inactive” throughout. In addition, the Potency result in experiment [8], in [9], in [10], in experiment [20], in experiment [11] and in experiment [12] was “inactive” throughout. Further, the Potency entry in experiment [13], in experiment [14] and in experiment [16] was “inactive” in each case. Moreover, the call in [7] and in experiment [17] was inactive. The max activation in experiment [15] is -1.79% (inactive). The Potency in [18] was 9.97 µM (active) and inactive; in experiment [19] it was 39.7 µM (active) and 56.4 µM (active) and inactive.
For the compound `F[B-](F)(F)F`, the Potency entry in [1], in [2], in experiment [3], in experiment [4], in experiment [5] and in experiment [6] was “inactive” throughout. For the same compound, the Potency result in experiment [8], in [9], in [10], in [20], in experiment [11] and in experiment [12] was “inactive” each time. Also, the Potency result in [13], in [14] and in [18] was “inactive” in each case. In addition, the result in [7] was inactive. For the same compound, in experiment [19], the Potency is 73.9 µM (active) and inactive and 79.6 µM (active).
`O=C1NC(=O)C(c2ccccc2)(c2ccccc2)N1`: the Potency entry in experiment [1], in experiment [2], in experiment [3], in experiment [4], in experiment [5] and in [6] was “inactive” in each case. Moreover, the Potency entry in [8], in experiment [9], in experiment [10], in experiment [11], in [12] and in experiment [13] was “inactive” each time. In addition, the compound was called inactive in experiment [7].
Regarding `Cc1cccc(C)c1`, the Potency result in [1], in experiment [2], in [3], in experiment [4], in [5] and in [6] was “inactive” each time. For the same compound, the Potency result in [8], in [9], in experiment [10], in [20], in experiment [11] and in experiment [13] was “inactive” each time. The Potency entry in experiment [14] is “inactive”. Besides, in experiment [7], the compound was called inactive. Besides, the Potency entry was “inactive and 21.8 µM (active)” in experiment [18]; 68.6 µM (active) and inactive in experiment [19].
Take `C/C=C/C=C/C(=O)O`: the Potency entry in experiment [1], in experiment [2], in experiment [3], in experiment [4], in [5] and in experiment [6] was “inactive” each time. Besides, the Potency result in [8], in experiment [9], in [10], in experiment [20], in [11] and in experiment [13] was “inactive” each time. Also, the call in experiment [7] was inactive. Moreover, in [15], the max activation is 0.352% (inactive).

The record behind these values is PubChem BioAssay (Tox21).
